CtBP-E1A blk: qHTS Assay for Inhibitors of the CtBP/E1A Interaction. CtBP / adenovirus E1A interaction (AlphaScreen). AlphaScreen GST-E1A/His-CtBP binding, 1536-well; hits give low values. activity change, % (no concentration beside the values). hit rate 0.49% among 340,000; in the data active = activity change below about -65%; inconclusive = mostly about -30% to -63%
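GST-E1A and His-tagged CtBP (125 nM each as 5X stock) were preincubated with pin-transferred compound for 2 h at 37 °C in the dark, then glutathione donor and nickel acceptor beads were added for 1 h before AlphaScreen reading.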
uPA surface inh: qHTS for Inhibitors of Cell Surface uPA Generation | AID 540303, 2011 | hit rate 0.31% among 330,000 | Potency, µM (highest dose often 38.3 µM), for the others: top-dose activity change, negative = inhibition, most hits filed as inhibitors | cell surface uPA generation assay, qHTS; active = well fitted inhibition curve with a large enough effect; inconclusive = small, poorly fitted or top-dose-only effect; inactive = no such curve, though single readings can be large or run the other way; tested in mouse RAW 264.7 cells; also: potency is read from the fitted curve at half-maximal effect; nearly all actives have a fitted effect of over 55% in size
USP2a block: qHTS Assay for Inhibitors of Ubiquitin-specific Protease USP2a Using CHOP2 as the Reporter. Ubiquitin carboxyl-terminal hydrolase 2 (Homo sapiens), O75604. USP2 core, Ub-CHOP2 coupled fluorogenic reporter, 485/531. Potency, µM (series often up to 38.3 µM), for the others: at the highest dose activity change, negative = inhibition, usual class: inhibitors. hit rate 0.01% among 330,000. AID 463254, 2010;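 also: potency is read from the fitted curve at half-maximal effect; plate controls were DMSO wells for no effect and full inhibition by NEM control for full effect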
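Cell-free coupled assay: 10nM USP2 core preincubated 30min RT with compound in Tris-HCl pH 8.0/CaCl2/CHAPS buffer, then 25nM Ub-CHOP2 and 25nM reporter substrate; fluorescence (Ex 485/Em 531) read after 60min RT, normalized to NEM inhibition, concentration-response curves fitted.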
Eya2 inh: qHTS Assay for Inhibitors of the Phosphatase Activity of Eya2. recombinant Eya2, OMFP fluorescence dephosphorylation (OMFP is methylfluorescein phosphate). Potency, µM (highest dose often 76.9 µM), inactives show at the highest dose activity, negative = inhibition, hits mostly inhibitors. hit rate 0.006% among 330,000. AID 488837, 2010; also: potency is read from the fitted curve at half-maximal effect
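Eya2 (0.2 uM) preincubated 10 min at ambient with compound, then OMFP substrate added at 50 uM; 10 min reaction in 50 mM HEPES pH 7.5, 50 mM NaCl, 5 uM MgCl2, 0.05% BSA, 1 mM DTT. Fluorescence read at Ex 485/Em 525 nm.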
Six1-Eya2 blk: qHTS Assay for Inhibitors of the Six1/Eya2 Interaction. Homeobox protein SIX1 (Homo sapiens) + Protein phosphatase EYA2 (Homo sapiens), …. AlphaScreen GST-Six1/His-Eya2 binding, biochemical; hits give low values. activity change, % (concentration not given with the values). hit rate 0.56% among 360,000. AID 651725, 2012; in the data active = activity change below about -65%; inconclusive = mostly about -30% to -63%
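Six1/Eya2 binding was read as AlphaScreen signal after compounds were pinned into GST-Six1 plus His-tagged Eya2 (5X stock 250/500 nM) in pH 8.0 Tris/NaCl/TCEP buffer, beads added, then incubated 1 h, 37 C, dark.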
L3MBTL1 block: qHTS Assay for the Inhibitors of L3MBTL1. Lethal(3)malignant brain tumor-like protein 1 (Homo sapiens), Q9Y468. AlphaScreen L3MBTL1–H3K9me1 peptide binding. hit rate 0.66% among 230,000. Potency, µM (doses to about 57.1 µM), for inactives: at the top dose activity, negative = inhibition, most hits filed as inhibitors; also: potency is read from the fitted curve at half-maximal effect; nearly all actives have a fitted effect of over 60% in size
Target sequence (Q9Y468 whole entry, looked up): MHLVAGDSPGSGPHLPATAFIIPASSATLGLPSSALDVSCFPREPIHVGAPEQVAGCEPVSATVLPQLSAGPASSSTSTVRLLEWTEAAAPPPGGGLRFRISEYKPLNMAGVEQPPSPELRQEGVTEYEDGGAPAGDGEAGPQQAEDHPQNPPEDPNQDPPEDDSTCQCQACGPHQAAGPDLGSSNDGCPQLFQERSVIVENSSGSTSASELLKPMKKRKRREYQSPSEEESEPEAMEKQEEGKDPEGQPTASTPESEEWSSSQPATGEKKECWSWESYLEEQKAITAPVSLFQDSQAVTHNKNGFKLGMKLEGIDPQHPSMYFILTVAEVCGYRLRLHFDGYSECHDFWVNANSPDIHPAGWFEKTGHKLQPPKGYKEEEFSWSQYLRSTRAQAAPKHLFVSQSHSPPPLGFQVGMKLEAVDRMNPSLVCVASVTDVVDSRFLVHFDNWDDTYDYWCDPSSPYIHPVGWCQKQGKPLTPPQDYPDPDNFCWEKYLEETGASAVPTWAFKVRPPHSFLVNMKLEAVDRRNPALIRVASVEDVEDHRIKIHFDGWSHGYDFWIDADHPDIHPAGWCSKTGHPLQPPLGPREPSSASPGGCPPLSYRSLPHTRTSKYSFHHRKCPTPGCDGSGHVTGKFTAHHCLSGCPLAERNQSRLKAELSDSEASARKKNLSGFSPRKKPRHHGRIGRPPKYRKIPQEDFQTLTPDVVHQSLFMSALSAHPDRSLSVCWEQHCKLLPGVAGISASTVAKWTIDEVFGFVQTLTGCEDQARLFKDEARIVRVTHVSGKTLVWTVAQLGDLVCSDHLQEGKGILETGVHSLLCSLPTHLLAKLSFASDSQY
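AlphaScreen assay: L3MBTL1 (50 nM final) was preincubated 30 min at room temperature with biotinylated H3(1-15)K9me1 peptide (75 nM final), then 30 min with library compounds; streptavidin donor and nickel chelate acceptor beads (10 ug/mL final) added, 30 min dark.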
Numbers without * were called inactive; ? = inconclusive; / = no result given. Compounds with a hit are over-represented: about 1.2% of the library has one in this group of screens. Unless noted, calls follow the shape of the dose curve; as a rule, active = well fitted curve in the direction sought with a large enough effect; inconclusive = small, poorly fitted or top-dose-only effect, or another doubt; inactive = no such curve, though single readings can be large; an effect the other way counts as inactive or inconclusive. Unless noted, % is scaled to controls: 0 for no effect and ±100 for the full control effect.

SMILES	CtBP-E1A blk	uPA surface inh	USP2a block	Eya2 inh	Six1-Eya2 blk	L3MBTL1 block
Cc1ccc(-c2ccc(CCC(=O)O)n2NC(=O)c2cccs2)cc1	-2	4%	?	40%	1	40µM*
O=CNc1cc(-c2ccoc2)cn2c(-c3ccc(F)cc3)cnc12	-25	/	/	/	-11	/
CN(C)c1ccc(C(=O)Nc2cccc(S(=O)(=O)NC3=NCCCCC3)c2)cc1	/	?	1%	10%	?	3%
C[C@@H]1CN([C@@H](C)CO)C(=O)CCCn2nncc2CO[C@H]1CN(C)S(=O)(=O)c1cn(C)cn1	-3	/	/	/	-2	/
O=C(CSc1nccc(=O)[nH]1)c1c[nH]c2ccccc12	-1	7%	-2%	11%	1	7%
Nc1[nH]c(=O)nc(Nc2ccccc2)c1N=O	-66*	5%	/	/	?	/
Cc1onc(C(=O)N2CCN(C(c3ccccc3)c3ccccc3)CC2)c1[N+](=O)[O-]	-12	10µM*	-2%	2%	-14	-10%
CCOc1ncccc1C(=O)OCc1cccc([N+](=O)[O-])c1	-3	-8%	-2%	?	-1	-12%
Cn1nc(-c2ccccc2)c2cc(C(=O)O)sc21	?	-2%	2%	0%	?	16%
O=C(N/N=C/C(Br)=C\c1ccccc1)c1cccs1	-81*	-7%	-1%	4%	-11	-3%
CNC(=S)N/N=C/c1ccc(-c2cccc(C(=O)O)c2)o1	-11	1%	0%	5%	-10	/
CCC(=O)NC(c1cc(Cl)c2cccnc2c1O)C(C)C (centres undefined)	/	?	-5%	-20%	/	?
O=C(c1ccco1)N1CCN(C(=O)c2cc(-c3ccncc3)nc3ccc(Br)cc23)CC1	-8	1%	/	/	-23	/
CCNc1oc(/C=C/c2ccc(OCC)cc2)nc1C#N	-13	3.2µM*	-2%	-8%	0	-1%
N=c1nc2n(cc1F)C1OC(CO)C(O)C1O2 (centres undefined)	-5	-10%	/	/	8	/
COc1ccc(-c2ncncc2-c2csc(C)n2)c(O)c1OC	0	-1%	1%	12%	2	/
COc1cc2c(-c3ccc4[nH]ccc4c3)c(-c3ccc(C#N)cc3)oc(=O)c2cc1OC	/	2.5µM*	-5%	27%	3	2%
O=C(CN1C(=O)/C(=C/c2ccco2)SC1=S)Nc1ccc(C(=O)O)c(O)c1	/	6%	0%	-15%	-65*	/
O=C(CNC(=O)c1ccco1)N=Nc1c(O)n(CCc2ccccc2)c2ccccc12	1	1.1µM*	1%	-24%	-4	-23%
S=C(NCc1ccccn1)Nc1cccc(Cl)c1	-3	3%	2%	0%	4	0%
COc1ccc(Br)cc1C(=O)CCC(=O)OCC(=O)Nc1cc(C(N)=O)cc(C(N)=O)c1	-70*	5%	-2%	-24%	?	-11%
O=C1NC[C@H](CCCCN2C[C@H](Cc3ccc(O)cc3)N(Cc3ccccc3)C(=O)C2=O)N(Cc2ccccc2)C1=O	-1	/	/	/	3	/
CCc1sc(C(=O)N(CCCOC)c2c(N)n(CC(C)C)c(=O)[nH]c2=O)cc1C	0	16%	-2%	-11%	0	4%
CC(=O)Nc1ccc(NC(=O)CSCc2ccccc2Cl)cc1	22	-1%	/	/	23	/
CC(=O)Nc1ccc(C(=O)N/N=C/c2cc(Br)cc(Br)c2O)cc1	?	3%	0%	0%	-65*	-12%
SMILES	CtBP-E1A blk	uPA surface inh	USP2a block	Eya2 inh	Six1-Eya2 blk	L3MBTL1 block
O=C1C=C(NCCc2cc(Br)c(O)c(Br)c2)C(=O)c2ncccc21	-92*	-12%	/	/	-86*	/
COc1ccc(C2=NN(C3=NN=C(N)Cc4ncnn43)C(O)(C(F)(F)F)C2)cc1 (centres undefined)	-86*	20%	-5%	0%	-68*	24%
CCOc1cc(/C=N/Nc2nc(N3CCCCC3)nc(N3CCCCC3)n2)ccc1OC(=O)c1ccco1	/	13µM*	1%	8%	2	/
COc1ccc(-c2nn(-c3ccccc3)cc2/C=N/NC(=O)c2ccc(Br)o2)cc1	-4	-14%	0%	12%	4	35µM*
C#CCOCCOCCOCCNc1nc(N2CCN(C(=O)CCCCCCCCCCNC(=O)[C@H]([C@@H](C)CC)n3cc(CCCCN=C(N)N)nn3)CC2)nc(N2CCN(C(=O)CCCCCCCCCCNC(=O)[C@H](CCCN=C(N)N)n3cc(C[C@@H](C)CC)nn3)CC2)n1	/	/	11µM*	-24%	/	-9%
CCCCOc1ccc(NC(=O)CCSc2nccn2C)cc1	-6	-1%	-2%	-6%	-10	-6%
O=C(CNC(=O)c1ccccc1Br)N/N=C/c1ccco1	8	1%	3%	2%	-1	/
CC(=O)Oc1ccc(N(C(C)=O)S(=O)(=O)c2ccc(C)cc2C)c2ccccc12	2	10µM*	-2%	-11%	-12	-3%
O=[N+]([O-])c1cc(Br)c(O)c(/C=N/Nc2nnnn2-c2cccc3ccccc23)c1	-70*	/	2%	-3%	?	/
NS(=O)(=O)c1ccc(NC(=O)Nc2ccc(C(F)(F)F)cc2)cc1	7	-5%	4%	-4%	3	0%
CCc1ccc(CNC(=O)C2CCN(S(=O)(=O)N3CC(C)CC(C)C3)CC2)cc1 (centres undefined)	0	-1%	1%	-4%	0	/
O=C(N/N=C/c1cc(O)ccc1Br)c1cccnc1	-93*	10µM*	3%	-6%	-91*	?
CC(C)NC(=S)N=Nc1c(O)[nH]c2ccc([N+](=O)[O-])cc12	22	-17%	-1%	-1%	-68*	?
CC(=O)NNC(=O)c1sc(=S)n2c1[nH]c(=O)c1sccc12	?	1%	0%	16%	-65*	6%
COc1ccc(CN2CCC(=O)N([C@H](CO)CC(C)C)CC2)cc1OC	0	0%	2%	-4%	20	0%
O=C(COC(=O)c1ccc([N+](=O)[O-])s1)NC(=O)NCc1ccccc1	-12	0%	2%	-5%	-3	11µM*
COc1ccc(-c2nn(-c3ccccc3)cc2C(=O)NC(=S)N2CCOCC2)cc1OC	6	?	2%	7%	-1	-7%
NC(=O)c1sc(=S)n2c1[nH]c(=O)c1sccc12	-82*	4%	-2%	13%	?	0%
[O-][n+]1cccc2cccc(O)c21	?	-6%	/	/	-26	/
